According to ChEMBL document CHEMBL4513216, “Probing the Open Global Health Chemical Diversity Library for Multistage-Active Starting Points for Next-Generation Antimalarials” (ACS Infect Dis, 2020):
Screen size: about 69,000 compounds; about 8,600 (12%) showed an effect of 50% or more. Only a selection was taken, and strong results are over-represented in it overall.

Each compound was assayed on Plasmodium berghei (assay: Screen against P. berghei liver stage (PbLuc), transformed with Luciferase, at 10uM). Settings: tested at 10 uM.
Format: functional, HepG2

| Structure (SMILES) | INHIBITION [%] |
| --- | --- |
| COc1ccc(COCC(O)CNC(=O)c2ccc(C#N)cc2)cc1 (stereo not given) | 46.2 |
| OCC1(O)CCN(c2ncccc2C(F)(F)F)CC1 | 24.2 |
| CN(Cc1cccnc1)C1CC2(CCN(Cc3cccnc3)CC2)C1 | 70.7 |
| CN(C)c1cc(CNC(=O)c2ccccc2S(C)(=O)=O)ccn1 | -19.4 |
| O=C(C1CCC2(CCN(CC3CCOCC3)CC2)O1)N1CCCC1 (stereo not given) | 1.34 |
| CCc1ncc(CN2CCC(CCc3ccccc3)CC2)cn1 | 37.8 |
| Cc1cccc(NC(=O)c2ccc(OCc3nnnn3C)cc2)n1 | -83.3 |
| CC(CNC(=O)c1ccc(Cl)cc1I)N1CCCC1 (stereo not given) | 17.4 |
| COCCN1CCO[C@@H]2CN(C(=O)COc3ccc(C)cc3)C[C@@H]2C1 | 37.9 |
| O=C(NCc1cn2c(n1)SCC2)c1ccc(CN2CCCCC2)cc1 | 29.2 |
| COc1ccccc1CNc1ncnc2c1NC(=O)CN2 | -79.3 |
| CNc1cncc(C2CCCN2Cc2cccc(C)n2)n1 (stereo not given) | 45.6 |
| O=C(c1cc(=O)[nH]c(=O)[nH]1)N1CCCCC1c1ccc(F)cc1 (stereo not given) | 30.1 |
| CN1CCN(C(=O)C2CCN(c3cccnn3)C2)CC1 (stereo not given) | -18.9 |
| O=C(c1ccco1)N1C[C@H]2CCCN(CC3CCOCC3)[C@H]2C1 | 49.5 |
| Cc1nonc1CNC(=O)C(C)Oc1cccc(F)c1 (stereo not given) | -35.5 |
| Fc1cccc(-c2nnn3c2COC(CNc2ncccn2)C3)c1 (stereo not given) | 54.4 |
| Cc1cc(C)n(CC2CCCCN2CCC(=O)Nc2cc(C)on2)n1 (stereo not given) | 12.7 |
| Cc1ccc(C(=O)N2CC[C@@]3(C[C@@H](NS(C)(=O)=O)CCO3)C2)s1 | 50.9 |
| CC(Cn1cccn1)NC(=O)N(C)Cc1ccc(C(N)=O)cc1 (stereo not given) | 14.3 |
| Cn1cccc1C(=O)N1CCN(Cc2ccncc2)c2ncccc2C1 | -33 |
| Cc1noc(CN(C)c2nc(-c3ccco3)nc3c2CCN(C)CC3)n1 | 28.8 |
| O=C(NC1CCCC1)c1ccc(COCC(F)(F)F)o1 | 31.6 |
| O=C(c1ccc2ccccc2n1)N1CCC2(CCN2c2ncccn2)C1 (stereo not given) | -47 |

| Structure (SMILES) | INHIBITION [%] |
| --- | --- |
| Cc1oncc1C(=O)N1CC[C@H]2[C@@H]1CCC(=O)N2CC1CCOCC1 | 56.4 |
| CC(C)c1cc(C2CCN(C(=O)Cn3cncn3)CC2)[nH]n1 | 17 |
| NC(=O)CCn1cc(CNCCCc2ccncc2)c2ccccc21 | -71.1 |
| CCCNC(c1ccc(F)cc1)c1cccnc1 (stereo not given) | 42.1 |
| COCCN1C[C@@H](C)[C@@]2(COCCN(C(=O)Cc3ccccc3)C2)C1 | -8.94 |
| CN(C)C(=O)c1cnc2n1CCN(Cc1ccncc1)C2 | 24.1 |
| Cc1nc(-c2ccsc2)ccc1C(=O)NCC(C)N1CCOCC1 (stereo not given) | -24.275 |
| Cc1noc(C)c1CC(=O)N1CCCC(Cn2ccnc2C)C1 (stereo not given) | 44.7 |
| CC(C(=O)N1CCC(Nc2cccnn2)CC1)n1cccn1 (stereo not given) | 45.7 |
| Cc1nc(NCCSc2ccccn2)c2c(C)noc2n1 | 13.5 |
| O=C(c1cccs1)N1C[C@H]2CCC[C@@]2(COCC2CCOCC2)C1 | 77.7 |
| Cc1ccc(Oc2ncccc2C(=O)O)c(C)c1 | -16.2 |
| COc1ccc(CCNC(=O)NCc2cccc(C(N)=O)c2)cc1OC | 37.4 |
| CN1CCC2(CCCN(c3nccc(C(F)(F)F)n3)C2)CC1 | -2.35 |
| Cc1cc(N2CCc3cnc(C)nc3C2)n2nc(C(F)(F)F)nc2n1 | 10.6 |
| Cc1ccc(NC2CCN(C(=O)c3ccncc3)CC2)nn1 | -39.7 |
| CC1N(C)C(=O)COC12CCN(C(=O)Cc1ccsc1)CC2 (stereo not given) | 77.7 |
| Cc1n[nH]c2c1C(c1ccsc1)SCC(=O)N2 (stereo not given) | 19.7 |
| c1cncc(COCc2nnn3c2CN(Cc2ccsc2)CC3)c1 | -9.26 |
| CC(C)OC[C@H]1CCC[C@]12CN(C(=O)C1CCOCC1)CCO2 | 27.6 |
| Cc1ccc2[nH]c(C(=O)N3CCC4(CC3)C(=O)NCCN4C)nc2c1 | 10.4 |
| CCn1cnnc1C1CCN(C(=O)c2c(C)oc(C)c2C)CC1 | 46.7 |
| CC(C(=O)NCc1ccc(N2CCN(C)CC2)nc1)n1cccn1 (stereo not given) | 2.243 |
| O=C1CN(Cc2cc(O)c3cccc(F)c3n2)CCN1C1CCCC1 | 37.7 |

| Structure (SMILES) | INHIBITION [%] |
| --- | --- |
| Cc1ccnc(N2CCCC(c3nncn3C3CC3)C2)n1 (stereo not given) | 46.6 |
| Cc1cccc(Cc2cc(C)nc(C3CCCNC3)c2)c1 (stereo not given) | 54.5 |
| CC1(C)CC(N(Cc2ccncc2)Cc2cccnc2)CC(C)(C)N1 | 50.1 |
| CC(C)NC(=O)N1CCc2onc(C(=O)Nc3cccnc3)c2C1 | -11 |
| CCN(CC)CC1CCN(C(=O)CCn2cccn2)CC1 | 17.15 |
| CCc1cnc(NCC2OCCc3ccccc32)nc1 (stereo not given) | 44.3 |
| O=C(Nc1ccccn1)c1csc(NC2CCCC2)n1 | -32.8 |
| Nc1nnnn1NCc1cccc(Cl)c1Cl | 61.5 |
| Cc1nnc(N2CCc3cnc(C(C)C)nc3C2)c(C#N)c1C | 6.72 |
| Cc1nn(C)c(C)c1C(=O)NN1CCOCC1 | 62.3 |
| COc1ccc(Cl)cc1CS(=O)(=O)Cc1nc(C)no1 | 60.4 |
| COCCCN1CCN(CC2CCCO2)CC1 (stereo not given) | 17.5 |
| O=C1CC(c2ccccc2)c2cnn(C3CCCC3)c2N1 (stereo not given) | 68 |
| Cc1cncnc1C1CCN(C(=O)CN(C)C)CC1 | -15.1 |
| COc1cccc(-n2cc(-c3ccnc(NC(CO)C(C)C)n3)cn2)c1 (stereo not given) | -40.6 |
| Cc1cc(C)c2c(c1)C(NCc1c(C)nn(C)c1N(C)C)CCO2 (stereo not given) | 16.515 |
| CCSCCC(=O)NCCn1nc2ccccn2c1=O | 37.7 |
| CC(C)c1ccsc1C(=O)N1CCCN(Cc2cscn2)CC1 | 2.61 |
| CC(C)[C@H]1CN(Cc2ccccc2C#N)C[C@@H]1NC(=O)C1CCOCC1 | 45.9 |
| CC(C)c1cc(N2CCC(N)CC2)n2nccc2n1 | -6.53 |
| Clc1cccc(CNC2CCN(CCc3ccncc3)CC2)c1 | 52.9 |
| CC1CCCN(CCCNC(=O)c2ccc(N(C)S(C)(=O)=O)cc2Cl)C1 (stereo not given) | 53.7 |
